# Reference: PubChem BioAssay (NCATS)
# Where “and” joins values, the source holds several entries; their conditions need not be identical. Identical values can stand only once. Records with an inconclusive call do not appear. Entries that show only a call come without a potency. Calls of active or inactive are those of the source. Unless noted, calls follow the shape of the dose curve; as a rule, active = well fitted curve in the direction sought with a large enough effect; inconclusive = small, poorly fitted or top-dose-only effect, or another doubt; inactive = no such curve, though single readings can be large; an effect the other way counts as inactive or inconclusive.
# Tests used:
# [1] = molecular target: Calcium and integrin-binding protein 1 (Homo sapiens) (UniProt Q99828); assay: Primary qHTS for Identification of Calcium Integrin Binding Protein 1 (CIB1) Competitor (AID 1508620);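 also: GST tagged CIB1 binding a fluorescein labelled alphaIIb integrin peptide tracer; top concentration of the series differs between compounds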
# Calcium and integrin-binding protein 1 (Homo sapiens), sequence (Q99828 whole entry, looked up): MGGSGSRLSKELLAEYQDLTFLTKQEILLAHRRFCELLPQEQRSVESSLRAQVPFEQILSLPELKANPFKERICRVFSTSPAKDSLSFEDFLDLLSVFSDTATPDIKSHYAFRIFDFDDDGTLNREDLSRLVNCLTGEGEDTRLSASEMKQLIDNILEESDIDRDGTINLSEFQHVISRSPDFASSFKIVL
# Outline: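 Fluorescence polarization competition: GST-tagged CIB1 (1 uM final) preincubated with compound 15 min at room temperature, then FITC-labelled alphaIIb peptide (100 nM final) added. After 15 min at room temperature, polarization read at Ex 480/Em 540.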
# [2] = Primary qHTS for small molecule stabilizers of the endoplasmic reticulum resident proteome: Secreted ER Calcium Modulated Protein (SERCaMP) assay (AID 1508630)
# Outline: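 The SH-SY5Y reporter protocol was run at 3 concentrations up to 38.3 uM (primary) or 11 concentrations (follow-up): 16 h compound, 100 nM thapsigargin for 4 h, then extracellular luciferase luminescence.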
# [3] = molecular target: Cytochrome P450 2D6 (Homo sapiens) (UniProt P10635); assay: Cytochrome P450 family 2 subfamily D member 6 (CYP2D6) small molecule antagonists: luciferase biochemical (cell-free) qHTS assay (AID 1645840; active = well fitted curve in the direction sought with a large enough effect in the repeat runs; an effect the other way counts as inactive or inconclusive; also: nearly all actives have a fitted effect of over 55% in size; also: potency is read from the fitted curve at half-maximal effect)
# Cytochrome P450 2D6 (Homo sapiens), sequence (P10635 whole entry, looked up): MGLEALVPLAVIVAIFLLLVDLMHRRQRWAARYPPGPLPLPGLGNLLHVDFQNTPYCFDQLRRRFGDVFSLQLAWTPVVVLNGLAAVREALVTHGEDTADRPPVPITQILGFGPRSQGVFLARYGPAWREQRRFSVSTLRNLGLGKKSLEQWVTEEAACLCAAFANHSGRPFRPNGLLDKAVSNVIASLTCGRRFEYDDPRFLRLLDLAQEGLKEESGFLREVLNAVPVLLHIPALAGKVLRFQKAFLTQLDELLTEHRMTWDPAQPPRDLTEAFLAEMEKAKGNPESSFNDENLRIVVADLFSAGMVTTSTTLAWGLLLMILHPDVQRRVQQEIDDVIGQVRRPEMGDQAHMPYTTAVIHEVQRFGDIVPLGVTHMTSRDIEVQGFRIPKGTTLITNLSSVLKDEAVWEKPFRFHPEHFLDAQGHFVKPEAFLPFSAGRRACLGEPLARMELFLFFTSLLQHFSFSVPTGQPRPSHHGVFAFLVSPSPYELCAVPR
# Outline: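 P450-Glo CYP2D6 system: proluciferin substrate converted by enzyme to luciferin, read by luminescence proportional to activity. Enzyme-substrate mix with compound 10 min at room temperature, then NADPH regeneration 1 h before detection reagent.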
# [4] = A High-Content qHTS Against Drug Library for the Identification of Small Molecules that Inhibit DYT1 Early Onset Primary Dystonia-Associated Cell Pathology (AID 1645839; calls by dose curve; also: series mostly up to about 46 µM)
# Outline: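 Cells were seeded and left for 24 h, then dosed with compound alongside tetracycline induction of mutant EGFP-TorsinA. They were incubated for 48 h, fixed in 4% paraformaldehyde, permeabilized and imaged for mislocalization (%pathology) and cell count.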
# [5] = molecular target: Cytochrome P450 3A4 (Homo sapiens) (UniProt P08684); assay: Cytochrome P450 family 3 subfamily A member 4 (CYP3A4) small molecule antagonists: luciferase qHTS assay (AID 1645841; active = well fitted curve in the direction sought with a large enough effect in the repeat runs; an effect the other way counts as inactive or inconclusive; also: nearly all actives have a fitted effect of over 45% in size)
# Cytochrome P450 3A4 (Homo sapiens), sequence (P08684 whole entry, looked up): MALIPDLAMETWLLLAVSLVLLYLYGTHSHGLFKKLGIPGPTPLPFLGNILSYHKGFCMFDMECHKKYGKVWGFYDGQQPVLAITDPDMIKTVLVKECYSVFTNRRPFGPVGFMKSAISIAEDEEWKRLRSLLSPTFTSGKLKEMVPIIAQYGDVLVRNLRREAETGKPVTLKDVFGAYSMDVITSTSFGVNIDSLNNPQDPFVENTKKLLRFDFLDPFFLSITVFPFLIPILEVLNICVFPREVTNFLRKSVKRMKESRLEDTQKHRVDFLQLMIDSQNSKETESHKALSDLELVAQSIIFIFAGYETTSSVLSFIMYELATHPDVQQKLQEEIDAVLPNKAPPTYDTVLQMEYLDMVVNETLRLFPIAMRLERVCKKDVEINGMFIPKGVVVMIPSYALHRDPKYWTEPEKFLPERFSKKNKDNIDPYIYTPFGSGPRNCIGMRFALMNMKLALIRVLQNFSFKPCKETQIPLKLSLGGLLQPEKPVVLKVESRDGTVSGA
# Outline: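 P450-Glo CYP3A4 enzyme with proluciferin substrate preincubated 10 min with compound at room temperature, then NADPH regeneration 1 h. Luciferin detection reagent added for 20 min; luminescence recorded. Ketoconazole positive control.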
Structure (SMILES),outcome [1],Potency [2],Potency [3],Potency [4],outcome [5]
OCC(CO)N[C@H]1C[C@](O)(CO)[C@@H](O)[C@H](O)[C@H]1O,inactive,inactive,inactive,–,–
CCCCCCCCCCCCCCCCCCOCC(O)CO (stereo not given),inactive,inactive,inactive,inactive,–
Cc1cc(CC(=O)O)n(C)c1C(=O)c1ccc(Cl)cc1,inactive,inactive,inactive,inactive,–
O=S(=O)(O)c1cc(I)c(O)c2ncccc12,inactive,inactive,inactive,–,–
CC1=C(/C=C/C(C)=C/C=C/C(C)=C/C(=O)O)C(C)(C)CCC1,inactive,inactive,inactive,–,–
OCC(O)CN1CCN(c2ccccc2)CC1 (stereo not given),inactive,inactive,inactive,inactive,inactive
Cc1ccc2nc(N)[nH]c(=O)c2c1Sc1ccncc1,inactive,inactive,7.76 µM (active) and 10.7 µM (active),inactive,–
O=C(O)CN1C(=O)c2cccc3cccc(c23)C1=O,inactive,inactive,inactive,inactive,–
O=c1cc[nH]c(=S)[nH]1,inactive,inactive,inactive,–,–
O=C1NS(=O)(=O)c2ccccc21,inactive,inactive,inactive,inactive,–
CC[C@H]1CN2CCc3cc(OC)c(OC)cc3[C@@H]2C[C@@H]1C[C@H]1NCCc2cc(OC)c(OC)cc21,inactive,inactive,inactive,–,–
CCOc1ccc2ccccc2c1C(=O)N[C@@H]1C(=O)N2[C@@H]1SC(C)(C)[C@@H]2C(=O)O,inactive,–,inactive,inactive,–
Oc1ccc(C(O)CNCCCCCCNCC(O)c2ccc(O)c(O)c2)cc1O (stereo not given),inactive,–,inactive,inactive,–
CC/C=C(\C(=O)N[C@@H]1C(=O)N2C(C(=O)OCOC(=O)C(C)(C)C)=C(COC(N)=O)CS[C@H]12)c1csc(N)n1,inactive,–,–,inactive,–
CC[C@@]1(c2ccccc2)NC(=O)N(C)C1=O,inactive,–,inactive,inactive,–
CC(C)c1c(C(=O)Nc2ccccc2)c(-c2ccccc2)c(-c2ccc(F)cc2)n1CC[C@@H](O)C[C@@H](O)CC(=O)O,inactive,–,–,inactive,–
COc1cc(C(=O)N2CCOCC2)cc(OC)c1OC,inactive,–,–,inactive,–
CC1(C)S[C@@H]2[C@H](NC(=O)Cc3ccccc3)C(=O)N2[C@H]1C(=O)O (tested in a mixture with another compound),inactive,–,–,inactive,–
O=C(O)[C@@H]1CSCN1,inactive,inactive,inactive,–,inactive
N[C@H](C(=O)O)c1ccc(O)cc1,inactive,–,inactive,inactive,–

Structure (SMILES),outcome [1],Potency [2],Potency [3],Potency [4],outcome [5]
C[C@@H]1CCN(C(=O)[C@H](CCCN=C(N)N)NS(=O)(=O)c2cccc3c2NC[C@H](C)C3)[C@@H](C(=O)O)C1,inactive,–,inactive,inactive,–
CCCCOC(=O)c1ccc(O)cc1,inactive,–,–,inactive,–
CS(=O)(=O)c1ccc([C@@H](O)[C@@H](CF)NC(=O)C(Cl)Cl)cc1,inactive,–,–,inactive,–
Nc1cc(=O)[nH]c(N)n1,inactive,inactive,inactive,–,–
C#CCN(C)Cc1ccccc1,inactive,–,–,inactive,–
CC1CC(OC(=O)C(O)c2ccccc2)CC(C)(C)N1C (stereo not given),inactive,–,inactive,inactive,–
COc1ccccc1O,inactive,–,–,inactive,–
O=C1OC(OC(=O)c2cccnc2Nc2cccc(C(F)(F)F)c2)c2ccccc21 (stereo not given),inactive,–,–,inactive,–
CCN(CC)CCSC(=O)C(c1ccccc1)c1ccccc1,inactive,–,–,inactive,–
O=C(O)[C@H](O)c1ccccc1,inactive,–,inactive,inactive,–
Cn1c(=O)c2c(ncn2CC2OCCO2)n(C)c1=O,inactive,–,inactive,inactive,–
CCN(CC)C(=O)Nc1ccc(OCC(O)CNC(C)(C)C)c(C(C)=O)c1 (stereo not given),inactive,inactive,inactive,–,–
CC(=O)Oc1c(C)c(C)c2c(c1C)CC[C@@](C)(CCC[C@H](C)CCC[C@H](C)CCCC(C)C)O2,inactive,–,–,inactive,–
CC(O)CN(CCN(CC(C)O)CC(C)O)CC(C)O (stereo not given),inactive,–,inactive,inactive,–
NCC(=O)CCC(=O)O,inactive,–,–,inactive,–
CCC(=O)Nc1ccc(O)cc1,inactive,–,inactive,inactive,–
CCCCC(CC)COC(=O)c1ccccc1O (stereo not given),inactive,inactive,inactive,–,–
CN(C)CCCO[C@@H]1[C@H]2OC(C)(C)O[C@H]2O[C@@H]1C(O)CO (stereo not given in full),inactive,–,–,inactive,–
CC1=C(C/C=C(\C)CCC[C@H](C)CCC[C@H](C)CCCC(C)C)C(=O)c2ccccc2C1=O,inactive,–,inactive,inactive,–
CC12CCC(CC1)C(C)(C)O2,inactive,–,inactive,inactive,–
